This is a sample that favours compounds with a hit; in the whole collection about 2.9% have one here.
Peg3 prom inh: inhibitors of Peg3 promoter | HeLa PEG-Prom luciferase reporter, luminescence, overnight | actives 1.7% (n = 360,000) | inhibition, % at 20 µM;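 active = inhibition of at least 50% at 20 µM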
EBV LMP1 NFkB: Epstein-Barr LMP1 NF-kappaB reporter inhibition. LMP1-induced NF-kappaB luciferase reporter cells, luminescence. inhibition, % at 12.5 µM. actives 0.69% (n = 350,000). AID 504558; in the data active = inhibition above about 41%
KKLEB cytotox: counter-screen for CF NF-kB inhibitors: cytotoxicity. activity change (cytotoxicity), % at 5 µM. AID 602141. KKLEB CF airway cells viability, ATPlite luminescence, overnight; stronger effect = lower value; cells stimulated with P. aeruginosa culture filtrate. actives 0.36% (n = 360,000);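 active = corrected activity change at or below -50% at 5 µM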
MITF TRPM1 inh: inhibitors of MITF-driven TRPM1 promoter in melanoma cells | AID 488899 | SK-MEL-5 TRPM1 promoter luciferase, 24 h | actives 0.83% (n = 330,000) | inhibition, % at 12.5 µM;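 active = mean inhibition across replicates of 60% or more, whatever share of single replicates reaches that level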
CF NFkB inh: cystic fibrosis NF-kB activation inhibition. KKLEB NF-kB-GFP reporter, PAF-induced, GFP fluorescence overnight. inhibition, % at 5 µM. actives 0.86% (n = 360,000). AID 588850;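 active = at least 50% inhibition at 5 µM, scaled per plate between neutral and stimulator controls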;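 note: PAF is a Pseudomonas aeruginosa culture filtrate used as stimulus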
Shn3 inh set2: reduces Shn3 3'UTR luciferase signal in osteoblasts; Clone20 osteoblast Shn3 3'UTR firefly luciferase, 24 h; inhibition, % at 12.5 µM; actives 0.52% (n = 360,000); AID 588674;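 active = mean inhibition of at least 75% with every replicate also reaching 75%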
Large screens that a line does not name were inactive.

S=C(NCCCc1cnc[nH]1)NCCCN(Cc1ccccc1)c1ccc(Br)cn1	none (no result: EBV LMP1 NFkB, MITF TRPM1 inh)
CCc1ccc2c(c1)NC(=O)C2(C)Cc1ccccc1C#N (stereo not drawn)	none (no result: EBV LMP1 NFkB, MITF TRPM1 inh)
CCCC(=O)O[C@]1(C(=O)CO)CC[C@H]2[C@@H]3CCC4=CC(=O)CC[C@]4(C)[C@H]3[C@@H](O)C[C@@]21C	CF NFkB inh 94.6
Cc1cc(C(=O)Nc2ccc(Cl)cc2)c(C)n1-c1ccccc1	Peg3 prom inh 87, KKLEB cytotox -68 (no result: EBV LMP1 NFkB, MITF TRPM1 inh, Shn3 inh set2)
O=C(COC(=O)C1CC2C=CC1C2)Nc1c(Br)cc([N+](=O)[O-])cc1Br (stereo not drawn)	none
CN1CCN(C2=C(NS(=O)(=O)c3cccs3)C(=O)c3ccccc3C2=O)CC1	MITF TRPM1 inh 77
Oc1c(Br)cc(Br)cc1CNc1cccc2cccnc12	none
O=C(NCCO)c1cc2c([nH]c3ccccc32)c(-c2ccccc2)n1	none
O=C(Nc1ccc(N2CCCCCC2)cc1)c1ccccc1Cl	none
COc1ccc([N+](=O)[O-])c(S(=O)(=O)c2ccc(Cl)cc2)n1	Peg3 prom inh 105, EBV LMP1 NFkB 62, MITF TRPM1 inh 71, CF NFkB inh 102, Shn3 inh set2 94
S=C(NCCCc1cnc[nH]1)NCCCN(Cc1ccc(Cl)cc1)c1ccc(Br)cn1	Peg3 prom inh 93.6 (no result: EBV LMP1 NFkB, MITF TRPM1 inh)
N#Cc1c(C#N)c(SSc2c(C#N)c(C#N)c(N)n2-c2ccccc2)n(-c2ccccc2)c1N	Peg3 prom inh 105, KKLEB cytotox -89, MITF TRPM1 inh 93, CF NFkB inh 88, Shn3 inh set2 89
Nc1c(C(=O)NCc2ccccc2)c2nc3ccccc3nc2n1CCCN1CCOCC1	none
CCc1nc2c(OCC(=O)c3ccc(Cl)cc3Cl)cccn2c1N(C)C(=O)c1cccs1	none (no result: EBV LMP1 NFkB, MITF TRPM1 inh)
CC(C)(C)NC(=O)C[C@H]1C[C@H](C(=O)N2CCCCC2)[C@@]2(CCc3ccccc3)c3[nH]c4cc(-c5ccco5)ccc4c3CCN2C1=O	none
CCCNC(=O)C1(C)CCN(Cc2ccc(OCc3ccccc3)cc2)C1 (stereo not drawn)	none (no result: EBV LMP1 NFkB, MITF TRPM1 inh)
O=C(Cc1csc(Nc2nc(=S)[nH]c3ccccc23)n1)NCc1cccc(Cl)c1	none
C[C@H](CO)N1C[C@H](C)[C@@H](CN(C)C(=O)c2ccc3c(c2)OCO3)Oc2cc(/C=C/c3ccccc3)ccc2S1(=O)=O	Peg3 prom inh 62 (no result: MITF TRPM1 inh)
COc1ccc(C)cc1NS(=O)(=O)c1ccc(NC(=O)CN(c2cc([N+](=O)[O-])ccc2C)S(C)(=O)=O)cc1	Peg3 prom inh 64
C=CC[n+]1c(/C=C2\C=Cc3cc(C)ccc3N2CC)ccc2ccccc21	EBV LMP1 NFkB 45, MITF TRPM1 inh 78, Shn3 inh set2 93
CCOc1ccc2nc(SCC#N)c(C#N)cc2c1	none
CC(C)N1CCC2(CC1)N=C(c1ccc3c(c1)OCO3)CC(c1cc(Cl)ccc1O)N2 (stereo not drawn)	Peg3 prom inh 100.7
COc1cc(Cl)c(CNC[C@H]2O[C@@H](n3cnc4c(=O)[nH]c(N)nc43)[C@H](O)[C@@H]2O)c(Cl)c1O	none (no result: EBV LMP1 NFkB, MITF TRPM1 inh)
COc1ccc(C(=O)/C=C/C(=O)N(CC(=O)NC2CCCCC2)CC2CCCO2)c(O)c1 (stereo not drawn)	Peg3 prom inh 106, MITF TRPM1 inh 98
N#CC(C#N)=NNc1ccc2cn[nH]c2c1	CF NFkB inh 79.2 (no result: EBV LMP1 NFkB, MITF TRPM1 inh)
COc1cc(N2C(=O)C=CC2=O)ccc1N1C(=O)C=CC1=O	Peg3 prom inh 111, EBV LMP1 NFkB 49, MITF TRPM1 inh 74, CF NFkB inh 78, Shn3 inh set2 98
CN(C)CCOc1ccc(/C(=C(/CCCl)c2ccccc2)c2ccccc2)cc1	Peg3 prom inh 74
O=C(NC1CCCC1)c1noc2c1CCCCC2	EBV LMP1 NFkB 42
COc1ccc(-c2cc3nc(NCCCN(C)C)n(C)c(=O)c3s2)cc1OC	none (no result: EBV LMP1 NFkB, MITF TRPM1 inh)
O=C(CCN1CCOCC1)N1c2ccccc2Sc2ccc(Cl)cc21	none
Cc1cc(C)c(C)c(S(=O)(=O)Nc2cccc(S(=O)(=O)Nc3ccccc3C(=O)O)c2)c1C	none
Cc1oc(-c2ccc(Cl)cc2)nc1CS(=O)CC(=O)NCc1ccccc1 (stereo not drawn)	none
O=C(O)c1ccccc1C=NN1CCCCCC1	none
COc1ccc(OC)c(COC(=O)c2cccc(S(=O)(=O)N3CCCCC3)c2)c1	none
CCOc1ccc(Cl)cc1-c1cc(C(=O)NCCOC)[nH]n1	none (no result: EBV LMP1 NFkB, MITF TRPM1 inh)
N#C/C(=C(/O)COC(=O)CCCNC(=O)c1ccc(Cl)cc1)c1nc2ccccc2[nH]1	none
O=C(NC(c1ccccc1)c1ccc2ccccc2n1)C1CCN(CCOc2ccc(Cl)cc2Cl)CC1 (stereo not drawn)	Peg3 prom inh 102.0 (no result: EBV LMP1 NFkB, MITF TRPM1 inh)
O=C(O)c1ccccc1NC(=O)C1CCN(S(=O)(=O)c2ccc3c(c2)OCCO3)CC1	none (no result: MITF TRPM1 inh)
COc1nc(OC)nc(Oc2ccc(Cl)cc2[N+](=O)[O-])n1	none
CC(=O)Nc1ccccc1C	none
CCOC(=O)c1cc([N+](=O)[O-])cc([N+](=O)[O-])c1Sc1ncnc2nc[nH]c12	Peg3 prom inh 98, MITF TRPM1 inh 107, Shn3 inh set2 96
CCOC(=O)c1c(C)[nH]c(C)c1C(=O)COC(=O)c1ccc([N+](=O)[O-])s1	MITF TRPM1 inh 76.5
CC(C)Oc1ccc(CN2CCC2(C)C(=O)Nc2cnc3ccccc3c2)cc1 (stereo not drawn)	none (no result: EBV LMP1 NFkB, MITF TRPM1 inh)
Oc1c(C(c2ccccc2Cl)N2CCCC2)ccc2cccnc12 (stereo not drawn)	MITF TRPM1 inh 75, Shn3 inh set2 87
CN(C)S(=O)(=O)c1ccc(C(=O)OCC(=O)c2csc(N3CCCCC3)n2)cc1	none
CCC(=O)N1CCN(c2ccc(NC(=O)c3cc4ccccc4o3)cc2Cl)CC1	Peg3 prom inh 108
O=c1[nH][nH]c(-c2ccccc2O)c1C(C[N+](=O)[O-])c1ccc(Br)cc1 (stereo not drawn)	none
Cc1ccc2nc(-c3ccccc3)c(Cc3ccccc3C(F)(F)F)n2c1	none (no result: EBV LMP1 NFkB, MITF TRPM1 inh)
Nc1cccc2nsnc12	none
CC(Sc1ccc(Cl)cc1)C(=O)Nc1ccc2c(c1)OCO2 (stereo not drawn)	none
CCC1CC(C(=O)O)CC(=O)N1 (stereo not drawn)	none (no result: EBV LMP1 NFkB, MITF TRPM1 inh)
Cn1c(/N=C/c2ccc3c(c2)OCO3)nc2ccccc21	none
COc1cccc(-c2cnc(C(O)c3ccc(Cl)cc3)[nH]2)c1 (stereo not drawn)	none (no result: EBV LMP1 NFkB, MITF TRPM1 inh)
CSc1ccc(C2NN=C(c3ccccc3)S2)cc1 (stereo not drawn)	KKLEB cytotox -61.0
C[C@H]1C[C@H]2[C@@H]3CCC4=CC(=O)C=C[C@]4(C)[C@@]3(F)[C@@H](O)C[C@]2(C)[C@@]1(O)C(=O)CO	EBV LMP1 NFkB 45, CF NFkB inh 68

Screening results as filed in PubChem BioAssay.
